Measurements from PubChem BioAssay (EPA / NIEHS).
Inconclusive results are not listed. Activity calls are given as the source filed them. Rule for the calls, unless noted: active = hit-call score of the fitted dose curve at least 0.9, where 1 is the maximum; inconclusive = response in the unintended direction; inactive = score below 0.9.

Tests used:
[1] = read-out: xenobiotic metabolism (CYP1A2), CYP1A2 (gene 1544); test: CLD_CYP1A2_24hr: CellzDirect (CLD) Gene Expression Assay for xenobiotic metabolism (CYP1A2) at 24 hours (AID 2283683)
Summary of the method: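 CYP1A2 mRNA induction measured by quantitative nuclease protection (chemiluminescent) in human primary hepatocytes 24 h after multi-concentration chemical dosing with daily fresh solutions. DMSO (0.2%) baseline; positive-direction fitting; morphology-based cytotoxicity noted.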

[2] = read-out: ABC Transporter (ABCB1), ABCB1 (gene 5243); test: CLD_ABCB1_24hr: CellzDirect (CLD) Gene Expression Assay for ABC Transporter (ABCB1) at 24 hours (AID 2283684);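 for AC50: potency for increase in ABCB1 mRNA relative to DMSO vehicle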
Summary of the method: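 ABCB1 mRNA induction versus 0.2% DMSO vehicle was read by qNPA chemiluminescence at 24 h. Cultured human hepatocytes from two donor preparations received daily fresh dosing, and phase-contrast cytotoxicity calls were annotated alongside the data.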

[3] = read-out: Cytochrome P450 2C9 (Homo sapiens) (UniProt P11712); test: CLD_CYP2C9_24hr: CellzDirect (CLD) Gene Expression Assay for xenobiotic metabolism (CYP2C9) at 24 hours (AID 2283688)
Summary of the method: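 Induction of CYP2C9 mRNA was quantified by quantitative nuclease protection assay (chemiluminescence), gain of signal versus 0.2% DMSO vehicle, 24 h after dosing. Human primary hepatocytes (two donors) received fresh chemical daily at multiple concentrations; morphology-based cytotoxicity flagged yes/no.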

[4] = read-out: Cytochrome P450 3A4 (Homo sapiens) (UniProt P08684); test: CLD_CYP3A4_24hr: CellzDirect (CLD) Gene Expression Assay for xenobiotic metabolism (CYP3A4) at 24 hours (AID 2283689)
Summary of the method: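 CYP3A4 mRNA induction read by quantitative nuclease protection (chemiluminescence) 24 hr after dosing. Cultured human hepatocytes (two donor preparations) treated daily, vehicle 0.2% DMSO; phase-contrast morphology annotates cytotoxicity.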

[5] = read-out: alkyl and aryl transferase (GSTA2), GSTA2 (gene 2939); test: CLD_GSTA2_24hr: CellzDirect (CLD) Gene Expression Assay for alkyl and aryl transferase (GSTA2) at 24 hours (AID 2283693)
Summary of the method: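 GSTA2 transcript levels were quantified by quantitative nuclease protection assay in primary human hepatocytes 24 h after daily dosing with fresh solutions at multiple concentrations; 0.2% DMSO vehicle as baseline, cytotoxicity flagged morphologically.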

[6] = read-out: sulfotransferase (SULT2A), SULT2A1 (gene 6822); test: CLD_SULT2A_24hr: CellzDirect (CLD) Gene Expression Assay for sulfotransferase (SULT2A) at 24 hours (AID 2283694)
Summary of the method: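 mRNA is measured by qNPA: probe hybridisation, S1 nuclease digestion, chemiluminescence, in lysates from human primary hepatocytes harvested 24 h after daily dosing. Vehicle was 0.2% DMSO. Phase-contrast microscopy flagged cytotoxicity (yes/no).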

[7] = read-out: Cytochrome P450 3A4 (Homo sapiens) (UniProt P08684); test: CLD_CYP3A4_48hr: CellzDirect (CLD) Gene Expression Assay for xenobiotic metabolism (CYP3A4) at 48 hours (AID 2283698)
Summary of the method: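 CYP3A4 induction read by qNPA chemiluminescence after 48 h, with fresh dosing solutions on consecutive days, in cultured human hepatocytes (two donors). Vehicle 0.2% DMSO as baseline; microscopy-based cytotoxicity annotated yes/no alongside data.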

[8] = read-out: Cytochrome P450 2C19 (Homo sapiens) (UniProt P33261); test: CLD_CYP2C19_48hr: CellzDirect (CLD) Gene Expression Assay for xenobiotic metabolism (CYP2C19) at 48 hours (AID 2283700);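 note: fitted upward so actives raise CYP2C19 mRNA above the 0.2% DMSO vehicle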
Summary of the method: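 CYP2C19 mRNA induction read by chemiluminescent quantitative nuclease protection assay after 48 h, with fresh compound added daily for two days to cultured human liver hepatocytes. Activity fitted upward against 0.2% DMSO vehicle.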

[9] = CLD_ACTIN_48hr: CellzDirect (CLD) Gene Expression Assay for Baseline Control (Actin) at 48 hours (AID 2283702)
Summary of the method: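 Background-control actin mRNA read by qNPA chemiluminescence at 48 h. Human hepatocyte cultures from two donors received fresh multi-concentration chemical doses daily for two days; 0.2% DMSO served as vehicle baseline.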

[10] = read-out: Broad substrate specificity ATP-binding cassette transporter ABCG2 (Homo sapiens) (UniProt Q9UNQ0); test: CLD_ABCG2_24hr: CellzDirect (CLD) Gene Expression Assay for ABC Transporter (ABCG2) at 24 hours (AID 2283685)
Summary of the method: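 ABCG2 mRNA induction, read as gain of chemiluminescent signal over 0.2% DMSO, was measured by quantitative nuclease protection at 24 h. Cultured human liver hepatocytes were given fresh dosing solutions of test chemicals at several concentrations each day.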

[11] = read-out: glucuronosyltransferase (UGT1A1), UGT1A1 (gene 54658); test: CLD_UGT1A1_24hr: CellzDirect (CLD) Gene Expression Assay for glucuronosyltransferase (UGT1A1) at 24 hours (AID 2283696)
Summary of the method: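 UGT1A1 transcript induction was measured by quantitative nuclease protection assay (chemiluminescence) in human hepatocyte cultures 24 h after daily fresh dosing, with 0.2% DMSO as vehicle and baseline.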

[12] = read-out: Cytochrome P450 2C9 (Homo sapiens) (UniProt P11712); test: CLD_CYP2C9_48hr: CellzDirect (CLD) Gene Expression Assay for xenobiotic metabolism (CYP2C9) at 48 hours (AID 2283701; active = hit-call score of the fitted dose curve at least 0.9, where 1 is the maximum; inactive = score below 0.9)
Summary of the method: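 mRNA level measured by quantitative nuclease protection (S1 digestion, chemiluminescent detection) in lysates of human primary hepatocytes exposed 48 h with daily re-dosing. Induction fitted positively versus 0.2% DMSO; morphology-based cytotoxicity flagged yes/no.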

[13] = read-out: Cytochrome P450 2B6 (Homo sapiens) (UniProt P20813); test: CLD_CYP2B6_24hr: CellzDirect (CLD) Gene Expression Assay for xenobiotic metabolism (CYP2B6) at 24 hours (AID 2283686)
Summary of the method: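 qNPA chemiluminescent measurement of mRNA at 24 hours in human primary hepatocyte cultures from two donor preparations, with daily fresh dosing and 0.2% DMSO vehicle as baseline. Morphology-based cytotoxicity flagged yes/no.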

[14] = read-out: Cytochrome P450 2B6 (Homo sapiens) (UniProt P20813); test: CLD_CYP2B6_48hr: CellzDirect (CLD) Gene Expression Assay for xenobiotic metabolism (CYP2B6) at 48 hours (AID 2283699);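 note: actives raise transcript level above DMSO so potency reflects induction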
Summary of the method: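 CYP2B6 transcript induction, read by quantitative nuclease protection (S1 digestion, chemiluminescent detection) 48 h after dosing, is fitted upward against 0.2% DMSO. Cultured human liver primary cells, two donor preparations, received fresh chemical daily over multiple concentrations.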

[15] = read-out: HMG-CoA synthase (HMGCS2), HMGCS2 (gene 3158); test: CLD_HMGCS2_24hr: CellzDirect (CLD) Gene Expression Assay for HMG-CoA synthase (HMGCS2) at 24 hours (AID 2283691)
Summary of the method: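 qNPA with S1 nuclease digestion and chemiluminescent detection gave HMGCS2 transcript levels, fitted upward against 0.2% DMSO vehicle. Cultured human hepatocytes (two donors) received fresh compound daily and were harvested at 24 h; phase-contrast morphology flagged cytotoxicity.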

[16] = read-out: Glyceraldehyde-3-phosphate dehydrogenase (Homo sapiens) (UniProt P04406); test: CLD_GAPDH_6hr: CellzDirect (CLD) Gene Expression Assay for Baseline Control (Glyceraldehyde 3-phosphate dehydrogenase) at 6 hours (AID 2283681);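 note: active means increased signal relative to DMSO vehicle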
Summary of the method: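 GAPDH baseline-control readout from qNPA (S1 nuclease digestion, probe hybridization, chemiluminescence) in lysates of cultured human hepatocytes harvested 6 h post-dosing. Chemicals tested at multiple concentrations versus 0.2% DMSO vehicle; microscopy-based cytotoxicity flagged yes/no.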

[17] = read-out: Glyceraldehyde-3-phosphate dehydrogenase (Homo sapiens) (UniProt P04406); test: CLD_GAPDH_24hr: CellzDirect (CLD) Gene Expression Assay for Baseline Control (Glyceraldehyde 3-phosphate dehydrogenase) at 24 hours (AID 2283692)
Summary of the method: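 GAPDH baseline-control readout: qNPA chemiluminescent mRNA signal in human primary hepatocytes harvested 24 h after daily dosing, normalised to 0.2% DMSO with positive fitting direction; cytotoxicity annotated by phase-contrast morphology.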

[18] = read-out: ABC Transporter (ABCB1), ABCB1 (gene 5243); test: CLD_ABCB1_48hr: CellzDirect (CLD) Gene Expression Assay for ABC Transporter (ABCB1) at 48 hours (AID 2283695)
Summary of the method: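 ABCB1 mRNA was measured by quantitative nuclease protection assay (chemiluminescence) 48 h after dosing. Human hepatocyte cultures from two separate donors received fresh dosing solutions daily for two days, with 0.2% DMSO as vehicle. Positive-direction fit against DMSO.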

Measured: AC50

Sequence of Cytochrome P450 2C19 (Homo sapiens) (P33261 whole entry, looked up): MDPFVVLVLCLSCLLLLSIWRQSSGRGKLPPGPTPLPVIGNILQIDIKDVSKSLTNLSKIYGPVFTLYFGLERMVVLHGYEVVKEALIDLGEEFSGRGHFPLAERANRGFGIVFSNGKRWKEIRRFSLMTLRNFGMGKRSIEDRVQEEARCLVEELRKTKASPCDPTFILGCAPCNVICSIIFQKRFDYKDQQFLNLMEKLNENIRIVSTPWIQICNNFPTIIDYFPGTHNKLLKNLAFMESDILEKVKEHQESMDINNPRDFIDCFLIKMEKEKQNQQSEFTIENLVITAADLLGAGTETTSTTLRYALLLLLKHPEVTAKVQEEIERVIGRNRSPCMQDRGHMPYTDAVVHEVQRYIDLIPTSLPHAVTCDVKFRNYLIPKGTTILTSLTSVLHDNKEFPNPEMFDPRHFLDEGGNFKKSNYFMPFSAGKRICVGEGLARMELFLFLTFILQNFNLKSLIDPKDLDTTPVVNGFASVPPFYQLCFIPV
Sequence of Broad substrate specificity ATP-binding cassette transporter ABCG2 (Homo sapiens) (Q9UNQ0 whole entry, looked up): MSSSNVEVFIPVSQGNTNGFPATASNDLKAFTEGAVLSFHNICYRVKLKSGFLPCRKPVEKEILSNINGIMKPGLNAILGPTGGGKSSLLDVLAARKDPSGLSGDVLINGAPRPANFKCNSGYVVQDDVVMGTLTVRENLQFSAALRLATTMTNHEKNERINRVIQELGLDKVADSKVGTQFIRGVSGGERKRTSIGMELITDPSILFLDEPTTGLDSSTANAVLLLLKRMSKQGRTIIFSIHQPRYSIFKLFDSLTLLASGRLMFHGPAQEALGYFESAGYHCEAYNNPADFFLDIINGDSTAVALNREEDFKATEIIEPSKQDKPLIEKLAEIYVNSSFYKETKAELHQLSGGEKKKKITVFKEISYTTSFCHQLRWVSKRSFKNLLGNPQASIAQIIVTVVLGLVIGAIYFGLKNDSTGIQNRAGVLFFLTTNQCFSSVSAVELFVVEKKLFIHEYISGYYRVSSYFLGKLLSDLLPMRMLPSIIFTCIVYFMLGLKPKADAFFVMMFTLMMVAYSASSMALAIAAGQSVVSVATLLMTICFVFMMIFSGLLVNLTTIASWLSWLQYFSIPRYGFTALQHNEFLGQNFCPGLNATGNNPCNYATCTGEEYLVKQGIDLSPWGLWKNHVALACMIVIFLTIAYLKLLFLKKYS
Sequence of Cytochrome P450 3A4 (Homo sapiens) (P08684 whole entry, looked up): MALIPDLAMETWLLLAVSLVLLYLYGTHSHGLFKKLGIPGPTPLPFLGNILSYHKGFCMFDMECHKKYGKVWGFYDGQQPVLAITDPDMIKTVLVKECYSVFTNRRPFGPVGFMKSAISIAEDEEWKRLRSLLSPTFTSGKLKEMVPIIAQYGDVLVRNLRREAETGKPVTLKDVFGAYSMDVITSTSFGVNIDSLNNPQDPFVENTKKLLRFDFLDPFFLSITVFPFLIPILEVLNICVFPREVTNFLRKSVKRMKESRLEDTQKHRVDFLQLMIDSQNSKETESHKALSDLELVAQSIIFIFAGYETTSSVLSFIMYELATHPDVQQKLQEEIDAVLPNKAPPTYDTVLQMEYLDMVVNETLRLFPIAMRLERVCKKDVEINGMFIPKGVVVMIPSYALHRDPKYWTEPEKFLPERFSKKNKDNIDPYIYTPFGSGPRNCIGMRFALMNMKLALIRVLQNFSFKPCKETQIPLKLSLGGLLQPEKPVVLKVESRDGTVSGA
Sequence of Glyceraldehyde-3-phosphate dehydrogenase (Homo sapiens) (P04406 whole entry, looked up): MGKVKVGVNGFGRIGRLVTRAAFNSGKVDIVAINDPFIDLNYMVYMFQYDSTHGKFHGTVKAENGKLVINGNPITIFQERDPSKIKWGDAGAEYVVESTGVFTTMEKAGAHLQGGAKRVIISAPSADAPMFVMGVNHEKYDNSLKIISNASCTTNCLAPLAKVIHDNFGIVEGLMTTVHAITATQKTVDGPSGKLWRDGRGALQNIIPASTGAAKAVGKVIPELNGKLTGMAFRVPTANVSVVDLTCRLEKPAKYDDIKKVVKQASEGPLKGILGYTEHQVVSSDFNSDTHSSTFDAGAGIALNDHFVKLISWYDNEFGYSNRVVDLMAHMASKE

CCSC(=O)N1CCCCCC1
inactive: [1] | [2] | [3] | [5] | [6] | [8] | [9]
active: [4] 0.0865 µM | [7] 3.97 µM

CC1(C)CCC(=Cc2ccc(Cl)cc2)C1(O)Cn1cncn1 (configuration not stated)
active: [1] 3.47 µM
inactive: [2] | [10] | [3] | [4] | [11] | [12]

CCN(CC)c1nc(C)cc(OP(=S)(OC)OC)n1
active: [13] 0.902 µM | [4] 3.81 µM | [14] 0.684 µM
inactive: [6]

CCOC(=O)C(C)OC(=O)c1cc(Oc2ccc(C(F)(F)F)cc2Cl)ccc1[N+](=O)[O-] (configuration not stated)
active: [1] 4.61 µM | [4] 3.19 µM | [15] 0.31 µM | [11] 2.46 µM | [7] 5.01 µM
inactive: [10] | [8]

Cc1nc(N(C)C)nc(OC(=O)N(C)C)c1C
active: [13] 4.29 µM | [4] 20 µM
inactive: [10] | [3] | [15] | [6] | [8] | [12] | [9]

CCN(CC)C(=O)C(C)Oc1cccc2ccccc12 (configuration not stated)
active: [7] 3.72 µM
inactive: [3] | [4] | [11] | [8] | [12]

CS(=O)(=O)c1cc(C(F)(F)F)ccc1C(=O)c1cnoc1C1CC1
active: [4] 9.79 µM | [14] 9.48 µM
inactive: [16] | [2] | [17] | [5] | [18] | [11]

Nc1cnn(-c2ccccc2)c(=O)c1Cl
active: [1] 5.8 µM
inactive: [2] | [10] | [3] | [17] | [8]

Nc1c(Cl)c(F)nc(OCC(=O)O)c1Cl
inactive: [16] | [10] | [3] | [4] | [17] | [11] | [12] | [9]

CNC(=O)Oc1cccc2ccccc12
inactive: [2] | [10] | [17] | [5]
active: [1] 2.83 µM

CCC(C)n1c(=O)[nH]c(C)c(Br)c1=O (configuration not stated)
active: [14] 3.28 µM
inactive: [4]

COP(=O)(OC)O/C(C)=C/C(=O)N(C)C
inactive: [16] | [10] | [3] | [4] | [15] | [5] | [14] | [8] | [12]

COC(=O)NC(=S)Nc1ccccc1NC(=S)NC(=O)OC
inactive: [10] | [3] | [18] | [11] | [12] | [9]
active: [4] 3.97 µM

N#Cc1c[nH]cc1-c1cccc2c1OC(F)(F)O2
inactive: [11] | [7]
active: [4] 4.26 µM

COc1cc(OC)nc(NC(=O)NS(=O)(=O)c2ncccc2OCC(F)(F)F)n1
inactive: [1] | [2] | [3] | [4] | [8] | [12] | [9]

COc1cc(Cl)c(OC)cc1Cl
inactive: [2] | [10] | [3] | [4] | [5] | [8]

CC(C)=CC1C(C(=O)OCc2coc(Cc3ccccc3)c2)C1(C)C (configuration not stated)
inactive: [1] | [10] | [3] | [4] | [17] | [5] | [6] | [8]

Cc1cc(C)nc(Nc2ccccc2)n1
active: [4] 1.78 µM | [14] 1.61 µM
inactive: [6] | [11] | [12]

Cc1c(COC(=O)[C@@H]2[C@H](/C=C(\Cl)C(F)(F)F)C2(C)C)cccc1-c1ccccc1
inactive: [10] | [3] | [5] | [12]
active: [2] 29.9 µM | [13] 4.37 µM | [4] 6.84 µM

CC(C)N1C(=O)N(c2ccccc2)CSC1=NC(C)(C)C
active: [13] 4.23 µM | [4] 20 µM | [7] 8.18 µM
inactive: [2] | [10] | [3] | [18] | [8] | [12]

COCC(=O)N(c1c(C)cccc1C)C(C)C(=O)OC (configuration not stated)
active: [13] 4.09 µM | [14] 3.08 µM
inactive: [2] | [10] | [3] | [17] | [5] | [11] | [8] | [12]
